Data on seven molecules can be found in PubChem BioAssay (NCI).

Experiment in all cases: NCI-60 one-dose screen, 48 h (100 = growth as untreated, 0 = no growth, -100 = all killed)
Conditions in all cases: 10 µM unless noted

The subject of assay [1] is HCT-15 colon.
Assay [2] deals with HT29 colon.
For assay [3], the system named is SNB-75 CNS.
In assay [4] the test system is SNB-19 CNS.
The subject of assay [5] is U251 CNS.
Assay [6] relates to PC-3 prostate.
In assay [7] the test system is SK-MEL-5 melanoma.
Assay [8] concerns UACC-62 melanoma.
Assay [9] concerns LOX IMVI melanoma.
Assay [10] relates to SK-MEL-28 melanoma.
The test system of assay [11] is SK-MEL-2 melanoma.
For assay [12], the system named is EKVX NSCLC.
Assay [13] has as its system SN12C renal.
The test system of assay [14] is UO-31 renal.
Assay [15] relates to TK-10 renal.
Assay [16] deals with ACHN renal.
The test system of assay [17] is CAKI-1 renal.
In assay [18] the test system is A498 renal.
Assay [19] concerns HL-60(TB) leukemia.
The test system of assay [20] is CCRF-CEM leukemia.

Each structure is given as a SMILES string. Several values for one entry are separate records, joined by “and”; a condition that tells them apart may be missing. Identical values can stand only once. Compounds without any hit were thinned out: in the full panel of roughly 83,000, 20% have a hit.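 Results are percent growth after 48 hours of single-concentration exposure. 100 means growth as in untreated cells, lower positive values show inhibition; negative values down to -100 show cell death.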 A number with no mark means an inactive call. Activity calls are given as the source filed them. Rule for the calls: active = growth percent below 10; inactive = the rest.

Regarding `C/C(=C\c1ccn(-c2ccc(N)cc2F)n1)[C@@H]1C[C@@H]2O[C@]2(C)CCC[C@H](C)[C@H](O)[C@@H](C)C(=O)C(C)(C)[C@@H](O)CC(=O)O1`, the growth in assay [1] was 14%; in [2], 13.1%; in assay [3] it was -6.93% (active); in assay [4], 26%; in assay [5], 18.9%; in [6], 17%. The growth in assay [7] was 8.85% (active); in [8] it was 11.6%; in assay [9] it was 27.3%; in [10] it was 54.5%; in [11], 13.5%; in [12], 46.7%. For the same molecule, the growth in assay [13] is 29.3%; in [14] it was 29.1%; in assay [15] it was 48.3%; in assay [16] it was 38.9%; in assay [17] it was 41.4%; in assay [18] it was 0.324% (active). Further, the growth in assay [19] was 3.32% (active); in assay [20], 12.9%.
Take `NC(=O)c1c(Br)c(Br)c(Br)c(Br)c1C(=O)O` (tested in a mixture with another compound): the growth in [1] is 92.8% and 106%; in assay [2], 106% and 103%; in assay [3] it was 115% and 95.8%; in assay [4], 96.6% and 104%; in [5] it was 95.4% and 96.2%; in assay [6], 90.8% and 86.6%. Further, the growth in [7] is 95.2% and 101%; in assay [8], 83.7% and 104%; in assay [9] it was 31.8% and 101%; in assay [10], 110% and 108%; in assay [11] it was 101% and 113%; in assay [12], 108% and 99.9%. Moreover, the growth in assay [13] was 87.8% and 93.3%; in [14], 72.4% and 51.5%; in assay [15] it was 122% and 123%; in [16] it was 92.7% and 101%; in assay [17], 92.8% and 97.5%; in [18], 113%. In addition, the growth in assay [19] was 85% and 68.2%; in assay [20], 35.5% and 79.4%.
For the molecule `CC(=O)Nc1nc2c(s1)C1=CC[C@H]3[C@@H]4CC[C@H](OC(C)=O)[C@@]4(C)CC[C@@H]3[C@@]1(C)CC2`, the growth was 40.3% in [1]; 26.6% in assay [2]; 0.377% (active) in assay [3]; 62% in assay [4]; 43.9% in assay [5]; 59.2% in [6]. Also, the growth was 36.9% in assay [7]; 49.5% in assay [8]; 63.5% in assay [9]; 54.7% in assay [10]; 50.3% in [11]; 82.9% in assay [12]. Moreover, the growth in assay [13] was 69.7%; in assay [14], 72.7%; in assay [15], 96.2%; in assay [16], 67.7%; in assay [17], 24.4%; in [18] it was 62.1%. The growth in assay [19] is 43.4%; in assay [20], 57.7%.
Turning to `C#Cc1cccc(Nc2nc(Cl)nc3cc(NC(=O)CF)ccc23)c1`, the growth in [1] was 35.4%; in [2], 16.1%; in [3], 61.2%; in [4], 89%; in assay [5] it was 79.3%; in assay [6] it was 57.8%. In addition, the growth in assay [7] is 37.3%; in [8], 72.9%; in [9], 65.2%; in [10], 73.2%; in assay [11], 66%; in assay [12] it was 71.4%. The growth in assay [13] is 91.9%; in assay [14], 74%; in assay [15], 85.7%; in assay [16], 92.5%; in assay [17], 55.8%; in [18], 87.4%. The results for the growth in [19] and in assay [20] were 90.3% and 93.4%, respectively.
With `CC1=CC(=Nc2ccc(N(CCCl)CCCl)cc2)C=C(C)C1=O`, the growth was 8.95% (active) in assay [1]; 11.1% in [2]; 25.3% in assay [3]; 37.9% in assay [4]; 17.9% in [5]; 41.6% in [6]. Moreover, the growth is 22.8% in assay [7]; 6.59% (active) in [8]; 16.9% in assay [9]; 26.3% in assay [10]; -8.46% (active) in [11]; 70.6% in assay [12]. For the same molecule, the growth in [13] is 20.4%; in assay [14], -13.7% (active); in [15], 9.98% (active); in assay [16], -1.94% (active); in [17] it was -44.9% (active); in [18], 69.8%. In addition, the growth in [19] was -7.43% (active); in assay [20], -6.58% (active).
For the molecule `COc1ccc(O)c2c(=O)c3c(OC)cc4c(c3oc12)[C@@H]1C=CO[C@@H]1O4`, the growth was 53.3% in [1]; 54.3% in [2]; 38.5% in assay [3]; 81% in [4]; 73.4% in assay [5]; 76.7% in assay [6]. For the same molecule, the growth in [7] is 25.9%; in assay [8] it was 7.2% (active); in assay [9], 72.6%; in [10] it was 98.2%; in [11] it was 6.45% (active); in [12] it was 6.71% (active). Besides, the growth is 73.1% in assay [13]; 51.9% in [14]; 36.8% in assay [15]; 5.59% (active) in [16]; 35.9% in assay [17]; 87% in assay [18]. Also, the growth in assay [19] was 65.8%; in [20] it was 92.6%.
Consider `CC12CCC3C(CCC4CC(O)CCC43C)C1CCC2=O` (stereo not given), for which the growth in [1] is 91.4%; in assay [2] it was 102%; in assay [3], 109%; in [4], 112%; in assay [5], 95.9%; in [6] it was 99.6%. The growth in assay [7] was 101%; in assay [8] it was 98.9%; in [9], 92%; in assay [10], 189%; in assay [11], 91.7%; in assay [12], 73.4%. The growth in [13] is 102%; in assay [14] it was 94.1%; in [15], 108%; in [16], 109%; in assay [17] it was 81.5%; in assay [18], 162%. Further, the growth in assay [19] is 92.3%; in assay [20], 107%.
